Experiment [1] in a line: qHTS assay for small molecule agonists of the p53 signaling pathway - cell viability (AID 651633; calls by dose curve;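 further: p53RE-bla HCT reporter cells with a stable beta-lactamase p53 reporter; series mostly up to about 83 µM; nearly all actives have a fitted effect of over 30% in size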). In short, it runs like this: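 p53RE-bla cells were treated with compound for 16 hours at 37 C. Cytotoxicity was then measured as CellTiter-Glo luminescence after 30 min at room temperature.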
(In general: Quantitative high-throughput screening tests each substance at several concentrations.)

A short description of experiment [2]: qHTS assay for small molecule disruptors of the mitochondrial membrane potential - cell viability (AID 720634; calls by dose curve;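 further: human HepG2 liver cancer cells; series mostly up to about 83 µM; nearly all actives have a fitted effect of over 20% in size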). In short, it runs like this:
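Cells: HepG2, 2,000/well, attached overnight. Compound 1 hr, 37 C/5% CO2. +m-MPI dye, +CellTiter-Glo 30 min RT. Readout: luminescence (ATP).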

A short description of experiment [3]: qHTS assay to test for compound auto fluorescence at 535 nm (green) in HepG2 cells (AID 720675).
Experiment [4] can be described thus: qHTS assay to test for compound auto fluorescence at 460 nm (blue) in HEK293 cells (AID 720678). Summed up: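 Cells were seeded and left to adhere for 4-5 hr at 37C. Compounds were then pin-transferred. After an overnight incubation at 37C under 5% CO2, intrinsic fluorescence at 405/460 nm was measured and referenced to triamterene.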
Experiment [5] can be described thus: qHTS assay to test for compound auto fluorescence at 590 nm (red) in HEK293 cells (AID 720679). In short, it runs like this: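 Each well held 2,000 HEK293 cells in medium containing 10% dialyzed FBS. Following 4-5 hr attachment at 37C, 23 nL test compound or DMSO was added; plates sat overnight, and red fluorescence (540/590nm) was recorded.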
Experiment [6] can be described thus: qHTS assay to test for compound auto fluorescence at 460 nm (blue) in HEK293 cell free culture (AID 720681). Summed up:
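Compounds were added to cell-free DMEM with 10% FBS and fluorescence read directly. The blue channel used 405 nm excitation and 460 nm emission, with triamterene as the reference fluorophore.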

Experiment [7] is described as follows: qHTS assay to test for compound auto fluorescence at 535 nm (green) in HEK293 cell free culture (AID 720682). In short, it runs like this: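 Green-label autofluorescence (485 nm excitation, 535 nm emission) measured on compound added to cell-free culture medium (DMEM, 10% FBS). Output is expressed relative to fluorescein.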
The nature of experiment [8]: qHTS assay to test for compound auto fluorescence at 590 nm (red) in HepG2 cell free culture (AID 720684). Summed up: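 Compound was pinned into wells holding MEM with 10% FBS and no cells, and red fluorescence was read at Ex/Em 540/590 nm. Signal is expressed as auto fluorescence equivalency relative to Rose Bengal sodium.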
Experiment [9] is described as follows: qHTS assay to test for compound auto fluorescence at 460 nm (blue) in HepG2 cell free culture (AID 720685). In short, it runs like this:
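Compound (23 nL) or DMSO pinned into cell-free MEM with 10% FBS; blue fluorescence read at 405/460 nm excitation/emission, expressed as auto-fluorescence equivalency to triamterene.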

Experiment [10] can be described thus: qHTS assay to test for compound auto fluorescence at 535 nm (green) in HepG2 cell free culture (AID 720686).
Experiment [11] in a line: qHTS assay to test for compound auto fluorescence at 460 nm (blue) in HepG2 cells (AID 720687). In short, it runs like this:
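HepG2 cells in MEM with 10% FBS, attached overnight at 37 C, were exposed to compound or DMSO for 1 hr at 37 C, 5% CO2. Blue fluorescence was read at 405/460 nm, with triamterene as reference fluorophore.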

Experiment [12] is described as follows: qHTS assay to identify small molecule antagonists of the androgen receptor (AR) signaling pathway using the MDA cell line - cell viability counter screen (AID 743041; further: nearly all actives have a fitted effect of over 45% in size). In short, it runs like this: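 MDA-kb2 AR-luc cells (MMTV-luciferase, AR/GR responsive) treated with compounds plus R1881 agonist for 16 h at 37C. CellTiter-Fluor added at 15.5 h; fluorescence read after 30 min in the same wells.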

Experiment [13] in a line: qHTS assay to identify small molecule antagonists of the estrogen receptor alpha (ER-alpha) signaling pathway - cell viability counter screen (AID 743074; calls by dose curve;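 further: HEK293 cells carrying ER-alpha-UAS-bla reporter stimulated with 17beta-estradiol; nearly all actives have a fitted effect of over 45% in size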).
In the next experiment the target is Aromatase (Homo sapiens) (UniProt P11511). Kind of experiment: qHTS assay to identify aromatase inhibitors (AID 743083). Further: nearly all actives have a fitted effect of over 55% in size. Further: potency means the concentration at half of the fitted maximal effect.
Aromatase (Homo sapiens), sequence (P11511 whole entry, looked up): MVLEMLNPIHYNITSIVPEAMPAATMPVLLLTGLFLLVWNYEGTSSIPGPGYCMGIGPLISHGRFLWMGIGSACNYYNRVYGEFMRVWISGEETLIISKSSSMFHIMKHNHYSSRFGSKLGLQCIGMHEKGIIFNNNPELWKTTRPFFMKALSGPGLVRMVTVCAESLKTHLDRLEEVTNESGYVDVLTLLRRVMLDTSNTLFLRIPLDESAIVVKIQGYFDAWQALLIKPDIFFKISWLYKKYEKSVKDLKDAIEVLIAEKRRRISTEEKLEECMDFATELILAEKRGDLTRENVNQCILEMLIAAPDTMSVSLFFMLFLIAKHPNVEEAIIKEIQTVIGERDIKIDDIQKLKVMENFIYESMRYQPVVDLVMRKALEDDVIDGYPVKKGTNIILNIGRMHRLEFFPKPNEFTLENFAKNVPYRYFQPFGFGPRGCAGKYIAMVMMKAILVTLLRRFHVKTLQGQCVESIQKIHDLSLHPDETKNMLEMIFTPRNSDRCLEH
The nature of experiment [14]: qHTS assay to identify aromatase inhibitors - cell viability counter screen (AID 743084).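 Further: cells stimulated with testosterone during compound exposure; nearly all actives have a fitted effect of over 55% in size.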
The target in experiment [15] is Aryl hydrocarbon receptor (Homo sapiens) (UniProt P35869). The experiment in a line: qHTS assay to identify small molecule that activate the aryl hydrocarbon receptor (AhR) signaling pathway (AID 743085). Further: nearly all actives have a fitted effect of over 15% in size. Further: potency means the concentration at half of the fitted maximal effect. Summed up:
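HepG2 cells stably carrying a 20-DRE firefly luciferase reporter (HG2L7.5c1) treated with compound for 24 hr at 37C. Luciferase read by ONE-Glo luminescence, with CellTiter-Fluor viability read first.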

The nature of experiment [16]: qHTS assay for small molecules that induce genotoxicity in human embryonic kidney cells expressing luciferase-tagged ATAD5 (AID 651632). Further: nearly all actives have a fitted effect of over 15% in size. In short, it runs like this: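 ATAD5-luc HEK293T, 2,000 cells/well; cpd or DMSO pin-transferred; 16 hr, 37C/5% CO2; Amplite 30 min RT; luminescence.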
The nature of experiment [17]: qHTS assay for identifying genotoxic compounds that show differential cytotoxicity against isogenic chicken DT40 cell lines with known DNA damage response pathways - wild type cell line (AID 743012). Further: nearly all actives have a fitted effect of over 60% in size. Further: potency means the concentration at half of the fitted maximal effect. Summed up: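 Wild type DT40, 300 cells/well, ~0.5 h settle at 37 C/5% CO2; compounds in DMSO added by pintool; 40 h at 37 C/5% CO2; CellTiter-Glo, 30 min RT; luminescence.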

A short description of experiment [18]: qHTS assay for identifying genotoxic compounds that show differential cytotoxicity against isogenic chicken DT40 cell lines with known DNA damage response pathways - Rad54/Ku70 mutant cell line (AID 743015). Further: nearly all actives have a fitted effect of over 60% in size.
The nature of experiment [19]: qHTS assay to identify small molecule antagonists of the androgen receptor (AR) signaling pathway - cell viability counter screen (AID 743033; further: nearly all actives have a fitted effect of over 45% in size).

Molecules are shown by their SMILES. Results filed as inconclusive are left out. Activity calls are given as the source filed them. Unless noted, the call rests on the fitted dose curve; in most records, active means well fitted curve in the direction sought with a large enough effect in the repeat runs; inconclusive means weak or mixed curves; inactive means no such curve, though single readings can be large; an effect the other way counts as inactive or inconclusive.

Aryl hydrocarbon receptor (Homo sapiens), sequence (P35869 whole entry, looked up): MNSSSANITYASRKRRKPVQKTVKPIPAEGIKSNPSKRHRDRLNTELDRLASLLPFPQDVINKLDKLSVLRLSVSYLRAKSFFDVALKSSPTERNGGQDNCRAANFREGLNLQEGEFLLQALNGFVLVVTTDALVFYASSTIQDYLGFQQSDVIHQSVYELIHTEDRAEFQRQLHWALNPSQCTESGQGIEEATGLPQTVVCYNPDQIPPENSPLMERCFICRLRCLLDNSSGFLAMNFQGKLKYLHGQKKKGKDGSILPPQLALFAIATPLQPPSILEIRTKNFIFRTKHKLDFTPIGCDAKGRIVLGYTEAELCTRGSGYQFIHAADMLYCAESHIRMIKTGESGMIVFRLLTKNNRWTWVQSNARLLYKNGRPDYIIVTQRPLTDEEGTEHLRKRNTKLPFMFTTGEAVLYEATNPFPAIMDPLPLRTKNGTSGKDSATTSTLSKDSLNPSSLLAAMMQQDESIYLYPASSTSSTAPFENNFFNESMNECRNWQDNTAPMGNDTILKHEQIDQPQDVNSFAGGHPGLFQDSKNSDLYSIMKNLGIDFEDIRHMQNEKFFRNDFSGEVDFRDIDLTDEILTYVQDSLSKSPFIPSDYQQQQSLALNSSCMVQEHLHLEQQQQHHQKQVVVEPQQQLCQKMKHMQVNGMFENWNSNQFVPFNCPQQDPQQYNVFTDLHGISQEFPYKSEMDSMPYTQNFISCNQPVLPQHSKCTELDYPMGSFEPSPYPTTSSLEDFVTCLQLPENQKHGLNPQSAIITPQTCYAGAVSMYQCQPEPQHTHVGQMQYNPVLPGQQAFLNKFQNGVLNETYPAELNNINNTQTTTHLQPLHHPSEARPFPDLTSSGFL

Take `CCN(CC)/[N+]([O-])=N/O`: the Potency entry in [1], in experiment [2], in experiment [3], in experiment [4], in experiment [6] and in experiment [7] was “inactive” throughout. The Potency entry (in experiment [9]; in experiment [10]; in [11]; in experiment [12]; in experiment [13]; with Aromatase (Homo sapiens)) was “inactive” each time. For the same molecule, the Potency result in experiment [14] and in experiment [15] was “inactive” in each case. In addition, the molecule was classed as inactive in [5] and in experiment [8].
Regarding `COc1ccc(OC)c(C[C@H](C)N)c1`, the Potency result in [16], in [2], in experiment [3], in [4], in experiment [6] and in experiment [7] was “inactive” in each case. Also, the Potency entry (in experiment [9]; in experiment [10]; in experiment [17]; in [18]; in experiment [19]; with Aromatase (Homo sapiens)) was “inactive” each time. The Potency entry in experiment [14] and in experiment [15] was “inactive” each time. Moreover, the molecule was classed as inactive in experiment [5] and in [8].
For `Clc1ccc(C(Cn2ccnc2)OCc2csc3c(Cl)cccc23)c(Cl)c1` (stereo not drawn), the Potency entry in [16], in [2], in [3], in [4], in experiment [6] and in experiment [7] was “inactive” each time. Also, the Potency result in experiment [9], in [10], in experiment [11], in [12], in experiment [13] and in experiment [14] was “inactive” each time. For the same molecule, the Potency result in [15] was “inactive”. For the same molecule, the outcome in experiment [5] and in experiment [8] was inactive. In addition, the Potency in experiment [17] is 12.7 µM (active); with Aromatase (Homo sapiens), 4.03 µM (active).
Consider `CC1(C)C(C=C(Cl)Cl)C1C(=O)OCc1cccc(Oc2ccccc2)c1` (stereo not drawn), for which the Potency result (with Aromatase (Homo sapiens); in [15]) was “inactive” in each case.
Take `Oc1cc(Cl)cc(Cl)c1Cl`: the Potency in [15] is 24.9 µM (active).
Regarding `COc1cc2c(cc1OC)[C@@H]1CC(=O)[C@@H](CC(C)C)CN1CC2`, the Potency entry (in the experiment with Aromatase (Homo sapiens); in experiment [15]) was “inactive” each time.
On to `Cc1ccccc1-n1c(CF)nc2ccc(N)cc2c1=O`, for which the Potency entry in experiment [16], in experiment [1], in experiment [2], in experiment [3], in experiment [4] and in experiment [6] was “inactive” throughout. Moreover, the Potency entry in [7], in [9], in [10], in experiment [11], in experiment [19] and in experiment [12] was “inactive” throughout. Further, the Potency entry (in experiment [13]; with Aromatase (Homo sapiens); in [14]) was “inactive” throughout. In addition, the result in experiment [5] and in experiment [8] was inactive. Further, the Potency in experiment [15] is 29.8 µM (active).
In the case of `Cc1ccc(C)cc1`, the Potency result with Aromatase (Homo sapiens) is “inactive”.
As for `CN[C@H]1C[C@@H](N)[C@H](O)[C@@H](O[C@@H]2O[C@H](CO)[C@H](O)[C@@H]3OC4(O[C@H]23)O[C@H](C(N)CO)[C@H](O)[C@H](O)[C@H]4O)[C@@H]1O` (stereo partly drawn), the Potency result in [16], in experiment [1], in experiment [2], in experiment [3], in experiment [6] and in experiment [7] was “inactive” throughout. Besides, the Potency entry in experiment [9], in experiment [10], in experiment [11], in [17], in experiment [18] and in [19] was “inactive” each time. In addition, the Potency result (in experiment [12]; in experiment [13]; with Aromatase (Homo sapiens); in experiment [14]; in experiment [15]) was “inactive” in each case. Also, the call in experiment [5] and in [8] was inactive.
With `C[C@]12C[C@H]3S[C@H]3C[C@@H]1CC[C@@H]1[C@@H]2CC[C@]2(C)[C@@H](O)CC[C@@H]12`, the Potency entry in experiment [16], in experiment [1], in [2], in experiment [3], in experiment [4] and in experiment [6] was “inactive” in each case. Further, the Potency entry (in [9]; in experiment [10]; in experiment [11]; in [12]; in experiment [13]; with Aromatase (Homo sapiens)) was “inactive” each time. Also, the Potency entry in [14] and in experiment [15] was “inactive” throughout. Moreover, the molecule was called inactive in experiment [5] and in experiment [8].

Values taken from PubChem BioAssay (Tox21).
